Compounds with a hit are over-represented: about 9.3% of the library has one in this group of screens.
HCV inh: blocks hepatitis C virus | Potency, µM (highest dose often 41.8 µM), inactives show top-dose activity change, negative = inhibition, actives largely listed as inhibitors | hit rate 3.4% among 340,000 | AID 651820 | Huh7.5.1 HCVcc-Cre infection, luciferase reporter, 44 h; also: potency is read from the fitted curve at half-maximal effect
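Compounds are dispensed onto cells plated 4 h earlier at 1,000 per well, with HCVcc-Cre virus (about 0.5 moi) added next. Following 44 h of culture, luminescent signal is measured for 15 sec after 15 min with substrate at room temperature.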
Sm TGR inh: S. mansoni TGR enzyme inhibition; Q962Y6; purified TGR, DTNB reduction, TNB absorbance 405 nm; Potency, µM (highest dose often 114 µM), without a hit: top-dose activity change, negative = inhibition, actives largely listed as inhibitors; hit rate 3% among 360,000; AID 485364; also: potency is read from the fitted curve at half-maximal effect; nearly all actives have a fitted effect of over 60% in size
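Kinetic colorimetric format: TGR-catalysed, NADPH-driven DTNB reduction monitored via TNB absorbance. Enzyme dispensed at 20 nM; compound exposure 15 min at room temperature before reaction start.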
FMDV inh: foot and mouth disease virus antiviral activity; FMDV antiviral cell-based qHTS; Potency, µM (series often up to 57.9 µM), inactives show at the top dose activity change, negative = inhibition, actives largely listed as inhibitors; hit rate 1.2% among 410,000; calls by dose curve; tested in HEK293T cells; also: read-out not given here; potency is read from the fitted curve at half-maximal effect; nearly all actives have a fitted effect of over 45% in size
VACV Venus inh: vaccinia inhibition (Venus reporter); Vaccinia virus Venus reporter expression, fluorescence; Potency, µM (doses to about 36.5 µM), inactives show at the highest dose activity change, negative = inhibition, actives largely listed as inhibitors; hit rate 0.46% among 330,000; AID 720580; calls by dose curve; tested in A549 cells; also: potency is read from the fitted curve at half-maximal effect; nearly all actives have a fitted effect of over 30% in size
Vaccinia mCherry: vaccinia inhibition (mCherry reporter). hit rate 0.63% among 310,000. Potency, µM (titrated, usually from 36.5 µM), for inactives: top-dose activity change, negative = inhibition, actives largely listed as inhibitors. Vaccinia virus mCherry reporter infection, fluorescence; calls by dose curve; tested in A549 cells; also: potency is read from the fitted curve at half-maximal effect; nearly all actives have a fitted effect of over 35% in size
HCMV inh: human cytomegalovirus inhibition; activity change, negative = inhibition, % at 57.5 µM; hit rate 4.5% among 410,000; HFF cells, HCMV-luciferase reporter, 72 h; active compounds read low; in the data active = activity change below about -60%; inconclusive = no clear call, values can overlap the other calls; inactive = above about -39%
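Steps: HFFs plated, 16 h 37C; compounds added; HCMV-luciferase added to MOI 1 PFU/cell; 72 h 37C; OneGlo reagent, 5 min room temperature; luminescence read, normalized to controls.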
The depositor's hits bear a star; [ ] = another dose, or the depositor's remark. Unless noted, calls follow the shape of the dose curve; as a rule, active = well fitted curve in the direction sought with a large enough effect; inconclusive = small, poorly fitted or top-dose-only effect, or another doubt; inactive = no such curve, though single readings can be large; an effect the other way counts as inactive or inconclusive. % is scaled to controls: 0 for no effect and ±100 for the full control effect.

How did Cc1cc(C)cc(-n2cnc3cc(C(=O)NCCc4ccccc4)ccc32)c1 do in these assays?
Sm TGR inh: 1%; FMDV inh: 24%; VACV Venus inh: -24%; Vaccinia mCherry: -24%; HCMV inh: -99*

What do the screens show for `O=C(CCS(=O)(=O)Cc1ccccc1)Nc1nc2c(s1)CCCC2`?
HCV inh: inconclusive; Sm TGR inh: -24%; VACV Venus inh: inconclusive; Vaccinia mCherry: -28%; HCMV inh: -61*

Results for Cn1c(=O)c2c(SCC(=O)c3ccccc3)nc(C3CC3)nc2n(C)c1=O ?
HCV inh: 1%; Sm TGR inh: 0%; FMDV inh: inconclusive; VACV Venus inh: -9%; Vaccinia mCherry: -11%

Results for CN(Cc1ccccc1)C(=O)[C@@H]1CCCN1 ?
FMDV inh: -15%; VACV Venus inh: -8%; Vaccinia mCherry: -9%; HCMV inh: 6

What do the screens show for `CN1CCN(C(c2ccc(Br)cc2)c2cc(Cl)c3cccnc3c2O)CC1` (centres undefined)?
HCV inh: 7.9µM*; Sm TGR inh: 0.63µM*; FMDV inh: inconclusive; VACV Venus inh: inconclusive; Vaccinia mCherry: inconclusive; HCMV inh: 126

What do the screens show for `CCc1nc(SC)ncc1C(=O)Nc1ccc(Cl)cc1C(=O)c1ccccc1`?
Sm TGR inh: -4%; FMDV inh: 10%; VACV Venus inh: 7%; Vaccinia mCherry: 14%; HCMV inh: 2

What do the screens show for `O=C(NCCN1CCCC1)c1ccc(Cn2c(=S)[nH]c3ccc(Br)cc3c2=O)cc1`?
HCV inh: inconclusive; Sm TGR inh: -7%; FMDV inh: 26%; VACV Venus inh: -3%; Vaccinia mCherry: 3%; HCMV inh: 5

How did COc1cccc(Cn2cnc(-c3ccccc3OC)c2-c2cc(C)cc(C)c2)c1 do in these assays?
FMDV inh: -11%; VACV Venus inh: -8%; Vaccinia mCherry: 4%; HCMV inh: -7

How did COc1cc(S(=O)(=O)NCCOC23CC4CC(CC(C4)C2)C3)c(OC)cc1Cl do in these assays?
HCV inh: inconclusive; Sm TGR inh: -9%; FMDV inh: -24%; VACV Venus inh: -10%; Vaccinia mCherry: -27%; HCMV inh: -63*

How did CCc1noc(C)c1C(=O)Oc1ccc(N(C)S(=O)(=O)c2ccc(C)cc2)cc1 do in these assays?
HCV inh: inconclusive; Sm TGR inh: 2%; FMDV inh: inconclusive

Results for Cc1ccc(CN(C)C(=O)C2CCC(=O)N(CCc3ccccc3)C2)o1 (centres undefined) ?
HCV inh: 12%; Sm TGR inh: 13µM*; FMDV inh: 67%; HCMV inh: 59

What do the screens show for `CCOc1ccc(CNCCCSc2ncccn2)cc1OC`?
HCV inh: -21%; Sm TGR inh: -1%; FMDV inh: 1%; HCMV inh: 69

What do the screens show for `COc1ccccc1Cn1c(-c2ccccc2OC)nc2ccccc21`?
HCV inh: 1%; Sm TGR inh: 10%; FMDV inh: inconclusive; VACV Venus inh: -16%; Vaccinia mCherry: -24%; HCMV inh: -68*

Results for Fc1ccccc1CNC(=S)Nc1cccc(C(F)(F)F)c1 ?
HCV inh: inconclusive; Sm TGR inh: -22%; FMDV inh: -5%; VACV Venus inh: inconclusive; Vaccinia mCherry: inconclusive; HCMV inh: -79*

Results for COc1ccc(-c2sc3cc4c(cc3c2C#CC2(N)CCCCC2)OCO4)cc1 ?
HCV inh: 22µM*; Sm TGR inh: -21%; FMDV inh: 42%; VACV Venus inh: inconclusive; Vaccinia mCherry: inconclusive; HCMV inh: -4

Results for CC(C)CCn1c(N2CCCC2)nc2c1c(=O)[nH]c(=O)n2C ?
HCV inh: -11%; Sm TGR inh: 0%; FMDV inh: -3%; HCMV inh: 81

What do the screens show for `COc1ccc(C(=O)Nc2ccc(Cl)c(S(=O)(=O)Nc3ccccc3OC)c2)cc1`?
HCV inh: inconclusive; Sm TGR inh: -3%; FMDV inh: -9%; VACV Venus inh: inconclusive; Vaccinia mCherry: inconclusive; HCMV inh: -93*

How did Cc1cccc(N2CCN(c3ncnc4onc(C)c34)CC2C)c1 (centres undefined) do in these assays?
Sm TGR inh: 4%; FMDV inh: 3.2µM*; VACV Venus inh: -13%[7.34 µM]; Vaccinia mCherry: -10%[7.34 µM]; HCMV inh: -100*

What do the screens show for `OC(CN1CCC(Cc2ccc(F)cc2)CC1)c1ccc(Cl)cc1` (centres undefined)?
FMDV inh: -5%

Results for Cc1ccc(NC(=O)c2ccncc2)cc1S(=O)(=O)N(C)C ?
HCV inh: 0%; Sm TGR inh: 1%; FMDV inh: -3%; VACV Venus inh: 0%; Vaccinia mCherry: -6%; HCMV inh: 1

Results for CCC(CC)CN1C(Nc2ccccc2)=NC[C@@H]1CC(C)C ?
HCV inh: 5%; Sm TGR inh: -15%; FMDV inh: -20%; VACV Venus inh: -12%; Vaccinia mCherry: -4%

What do the screens show for `Cc1ccc(/C=N/N2C(=S)SC(C)(C)C2N(O)C(=O)Nc2ccc([N+](=O)[O-])cc2)cc1` (centres undefined)?
HCV inh: 11µM*; Sm TGR inh: -21%; FMDV inh: -9%; VACV Venus inh: inconclusive; Vaccinia mCherry: inconclusive; HCMV inh: 5

Results for O=C(Nc1ccc(C(=O)N2CCOCC2)cc1)c1cc(-c2cccnc2)nc2ccc(Br)cc12 ?
HCV inh: inconclusive; Sm TGR inh: 14%; FMDV inh: inconclusive; VACV Venus inh: -20%; Vaccinia mCherry: -26%; HCMV inh: -107*

How did Cc1nn(-c2ccccc2)c(Cl)c1C(=O)N1CCN(c2ncnc3c2cnn3-c2ccccc2)CC1 do in these assays?
HCV inh: 2.2µM*; Sm TGR inh: -18%; FMDV inh: 6.3µM*; VACV Venus inh: inconclusive; HCMV inh: -105*

Results for COc1ccc(C(=O)NC(=S)Nc2nc(-c3ccc(OC)c(Br)c3)cs2)cc1Br ?
HCV inh: inconclusive; Sm TGR inh: 6%; FMDV inh: -11%; HCMV inh: 4

What do the screens show for `O=C(NCCc1ccccc1)C1COc2ccccc2O1` (centres undefined)?
HCV inh: 0%; Sm TGR inh: -24%; FMDV inh: 39%; HCMV inh: -6

Results for CCSC1(SCC)N=C(N)C2(C#N)C(c3ccc(F)cc3)C12C#N (centres undefined) ?
HCV inh: 1%; Sm TGR inh: inconclusive; FMDV inh: 14µM*; VACV Venus inh: -13%; Vaccinia mCherry: -15%[1.46 µM]; HCMV inh: -107*

Bioassay records deposited in PubChem BioAssay by National Center for Advancing Translational Sciences (NCATS).
